# In all, about 360,000 compounds went through this assay and about 6,200 (1.7%) were called active. The sample holds actives, similar compounds and a random draw of the others, so the mix is not that of the screen.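 Rule for the calls: active = inhibition of at least 50% at 20 µM; inactive = the rest.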
# Test: inhibition of PEG-3 promoter activity – cell-based, HeLa, luciferase luminescence, primary screen (AID 588405)
# Settings: HeLa PEG-Prom luciferase reporter, overnight, at 20 µM, active compounds read high
row,Structure (SMILES),inhibition
1,O=C1CCNCCN1[C@H](CO)Cc1ccccc1,3.53% (inactive)
2,COC(=O)Cc1ccc(OC2(C)CCN(Cc3ccc4c(c3)OCCO4)C2)cc1 (stereo not given),-18.6% (inactive)
3,Cc1ccc(S(=O)(=O)CCC(=O)Nc2nnc(CC(C)C)s2)cc1,10.6% (inactive)
4,O=C1/C(=C\c2ccc(O)cc2)CCC1CNc1ccc(Cl)cc1 (stereo not given),93.8% (active)
5,CN(CCO)Cc1csc2ccc(Br)cc12,13.7% (inactive)
6,O=C(Nc1ccc2c(c1)OCCO2)C(C1CC1)N1CCC(Cc2ccccc2)CC1 (stereo not given),-10.2% (inactive)
7,CCCNC(=O)C1(C)CCCN(Cc2c(C)nn(-c3ccccc3)c2C)C1 (stereo not given),5.49% (inactive)
8,CCCS(=O)(=O)NC(=O)C1(C)CCCN(C(=O)c2cc(C)on2)C1 (stereo not given),9.06% (inactive)
9,CC1(C(=O)Nc2cccc(Oc3ccccc3)c2)CCN1Cc1ccccc1Cl (stereo not given),18.7% (inactive)
10,COc1ccc(-c2nnc(SC(=O)N3c4ccccc4Sc4ccccc43)o2)cc1,51.3% (active)
11,Cc1c(C(=O)Nc2cccc(Cl)c2)cn2c(nc3ccccc32)c1C#N,60.9% (active)
12,Cc1[nH]c(=O)c(C(=O)/C=C/c2ccccc2)c2c1CCCC2,102% (active)
13,Cc1cccc(N2C(=O)SC(SC(=Nc3ccccc3)Nc3ccccc3)C2=O)c1 (stereo not given),-30% (inactive)
14,Cc1nc(C(F)(F)F)ccc1C(=O)N1CCC1(C)C(=O)NS(=O)(=O)c1ccc(F)cc1F (stereo not given),-1.89% (inactive)
15,Cc1nc2ccccc2nc1CC(O)(c1ccccc1)c1ccccc1,-1.32% (inactive)
16,COc1ccc(/C(C)=N/NC(=O)CCC(=O)Nc2ccc(Cl)cc2Cl)c(OC)c1,-11.2% (inactive)
17,CCOC(=O)C1=C(C)OC(N)=C(C#N)C1c1cncc(-c2ccc(F)cc2)c1 (stereo not given),101% (active)
18,CCc1nc2c(OCCC3CCCCC3)cccn2c1N(C)C(=O)c1ccco1,5.45% (inactive)
19,CCOC(=O)CNC(=O)/C(=C\c1ccc(F)cc1)NC(=O)c1ccccc1,10.4% (inactive)
20,FC(F)(F)c1ccccc1Cc1c(-c2ccccc2)nc2c3ccccc3ccn12,-34.1% (inactive)
21,Cc1nc(SCC(=O)Nc2cc(C)on2)c2c(C)c(C)sc2n1,73.6% (active)
22,O=C(Oc1ccc(-c2nc(-c3ccccn3)no2)cc1)c1ccccc1,66.5% (active)
23,CC[C@]12c3[nH]c4ccc(Cl)cc4c3CCN1C(=O)[C@@H](CC(=O)NCCN1CCOCC1)C[C@@H]2C(=O)N1CCN(C(=O)C2CC2)CC1,-0.39% (inactive)

row,Structure (SMILES),inhibition
1,CCN(CC)C(=O)C1CCCN(Cc2cccc(Cl)c2)C1 (stereo not given),3.55% (inactive)
2,Cc1ccccc1S(=O)(=O)N1[C@@H](c2cccc(Cl)c2)C(C(=O)OC(C)(C)C)=CC[C@H]1c1ccc(Cl)cc1,0.82% (inactive)
3,Clc1cccc(-c2nc(NCC3CCCO3)c3ccccc3n2)c1 (stereo not given),17.2% (inactive)
4,CC(C#N)OC(=O)c1cccnc1SCC(=O)Nc1ccc2c(c1)OCO2 (stereo not given),-92% (inactive)
5,CCN1CCCC1CNC(=O)c1cc2c(=O)n(C)c3ccccc3c2n1C (stereo not given),-10.3% (inactive)
6,COC(c1ccccc1)(c1ccccc1)C(Oc1nc(C)cc(C)n1)C(=O)O (stereo not given),19% (inactive)
7,CC(NC(=S)Nc1ccccc1)C(c1cccs1)N1CCOCC1 (stereo not given),14.7% (inactive)
8,CCN(CC)CCCNC(=S)N(CCO)Cc1cc2cc3c(cc2[nH]c1=O)OCO3,5.64% (inactive)
9,CCCCN(C=O)c1c(CC)nc2c(OCc3ccccc3C(=O)OC)cccn12,13.7% (inactive)
10,O=C(NC(Cc1ccccc1)C(=O)N1CCCC1C(=O)O)c1ccccc1 (stereo not given),11.6% (inactive)
11,Cc1ccc(Cc2c(-c3ccco3)nc3ccc(Cl)cn23)cc1,2.16% (inactive)
12,CN(O)C(=S)c1ccccc1,92.1% (active)
13,COC(=O)C1=C(C)N(C(C)c2ccccc2)C(=O)/C1=C\c1ccco1 (stereo not given),12.2% (inactive)
14,Cc1ccc(-c2nn(-c3ccccc3)cc2/C=C2\SC(=S)N(CCCCCC(=O)O)C2=O)o1,-22.9% (inactive)
15,CNc1cnc(-c2cc(OC)c(OC)c(OC)c2)cn1,-13.3% (inactive)
16,COc1cc(Cl)c(C)cc1NC(=O)CSc1nnc(-c2ccco2)n1CC(C)C,12.4% (inactive)
17,COc1ccc(NC(=O)CN2C(=O)NC(C)(c3ccccc3)C2=O)cn1 (stereo not given),1.66% (inactive)
18,O=C(C1CCN(c2nnc(-n3cccc3)s2)CC1)N1CCc2ccccc2C1,14.8% (inactive)
19,CCCCNC(=O)C(C)N(CCN(C)C)C(=O)CCCN1C(=O)NC(c2ccc(Cl)cc2)C(C(=O)OCc2ccccc2)=C1C (stereo not given),92.9% (active)
20,COc1ccc2c(CN3CCN(S(=O)(=O)c4cccs4)CC3)cc(=O)oc2c1,0.03% (inactive)
21,CC(C)c1cccc(C(C)C)c1Nc1cn[nH]c1,9.45% (inactive)
22,CC(C)CCN1CCN(Cc2cn[nH]c2C2CCCCC2)CC1CCO (stereo not given),8.83% (inactive)
23,COc1ccc(NC(=O)c2sc3nc(C)nc(N4CCN(c5ccccn5)CC4)c3c2C)c(OC)c1,30.7% (inactive)

row,Structure (SMILES),inhibition
1,O=C(NCCCN1CCCCC1)c1ccc2c(c1)NC(=O)C(N1CCOCC1)S2 (stereo not given),-8.33% (inactive)
2,COCCNc1nc(NCc2ccc(NC(C)=O)cc2)c2sccc2n1,20.4% (inactive)
3,OC(c1ccc(Cl)cc1)c1ncc(-c2ccc(Cl)cc2)[nH]1 (stereo not given),-29.5% (inactive)
4,CCOc1ccc2[nH]c(=S)sc2c1,-57% (inactive)
5,O=C(Nc1cnn(Cc2ccc(Cl)cc2)c1)C1CCCC1,-29.5% (inactive)
6,CC(C)Cn1c(N)c(C(=O)COC(=O)C2CCCN2C(=O)c2cccs2)c(=O)n(C)c1=O (stereo not given),8.57% (inactive)
7,CCC(=O)N(Cc1ccccc1)c1ccccn1,13.9% (inactive)
8,CN1CCC[C@@H]1CCO[C@](C)(c1ccccc1)c1ccc(Cl)cc1,14.3% (inactive)
9,COc1cccc(CN(C)CC(O)COC(c2ccccc2)c2ccccc2C)c1 (stereo not given),4.99% (inactive)
10,CCn1cc(CN2CCC(C(=O)Nc3cccc(-c4cccc(Cl)c4)c3)CC2)cn1,54.4% (active)
11,O=C1/C(=C/c2ccc(F)cc2)SC(=S)N1CCCC(=O)N1CCCCC1CCO (stereo not given),58.3% (active)
12,C[N+]1(CCNC(=O)/C=N/O)CCCCC1,17% (inactive)
13,CCCc1nc(NCc2ccc3c(c2)OCO3)c2nnn(Cc3ccccc3Cl)c2n1,1.34% (inactive)
14,CC(C)(CCl)C(=O)Nc1ccc(Sc2ccc(F)cc2)cc1,-14% (inactive)
15,CC(C)C1CC2=C(C(=O)OC(C)(C)O2)C(c2ccc(F)cc2)O1 (stereo not given),4.49% (inactive)
16,O=C(COC(=O)C12CC3CC(CC(O)(C3)C1)C2)NC12CC3CC(CC(C3)C1)C2,9.7% (inactive)
17,CC1CN(C(=O)CCC(=O)NCCCN2CCC(Cc3ccccc3)CC2)c2cc(Cl)ccc2O1 (stereo not given),102% (active)
18,O=C(Nc1cccc(Cc2ccccc2)c1)Nc1ccc2nc([C@@H]3O[C@H](CO)[C@@H](O)[C@H](O)[C@H]3O)[nH]c2c1,-16.1% (inactive)
19,CC(=O)Nc1cc(-c2ccc(N3CCN(C)CC3)cc2)cn2c(-c3ccc(F)cc3)cnc12,-24.9% (inactive)
20,CCOC(=O)C1=C(C)N(C[C@@H]2CC[C@@H](Cc3ccc(-c4ccccc4)cc3)O2)C(=O)NC1c1ccc([N+](=O)[O-])cc1 (stereo not given in full),15.2% (inactive)
21,Cc1ccc(CNC(=O)Nc2nnc([C@H]3C[C@H](O)[C@@H](CO)O3)s2)cc1,-6.3% (inactive)
22,O=C(Nc1ccc(C(=O)N2CCOCC2)cc1)Nc1cccc(C(F)(F)F)c1,2.67% (inactive)
23,Nc1nc2c(ncn2[C@@H]2O[C@H](CNCc3ccc(OCCCN4CCOCC4)cc3)[C@@H](O)[C@H]2O)c(=O)[nH]1,-2.38% (inactive)

row,Structure (SMILES),inhibition
1,COc1ccc(-c2[nH][nH]c(=O)c2NC(=O)c2ccc([N+](=O)[O-])cc2)cc1,9.48% (inactive)
2,CSc1nc(-c2ccccc2)nc(C(Cl)Cl)n1,98.3% (active)
3,O=C1Oc2ccccc2C(=O)/C1=C/c1ccccc1O,69.8% (active)
4,O=C(CCCCCn1c(=S)[nH]c2cc3c(cc2c1=O)OCO3)N1CCN(c2ccc(F)cc2)CC1,-0.75% (inactive)
5,COc1cccc(CNc2nc(NCc3ccccc3OC)nc3ccsc23)c1,30.7% (inactive)
6,O=C(/C=C/[C@H]1O[C@@H](n2ccc(=O)[nH]c2=O)[C@H](O)[C@@H]1O)NCc1ccccn1,12.5% (inactive)
7,CC[C@H]1CN2CCc3cc(OC)c(OC)cc3[C@@H]2C[C@@H]1C[C@H]1NCCc2cc(OC)c(OC)cc21,95% (active)
8,COCCSc1nnc(NC(=O)c2cc(OC)c(OC)cc2[N+](=O)[O-])s1,7.25% (inactive)
9,Oc1cccc2cc(-c3ccncc3)cnc12,-97.7% (inactive)
10,CN(C)CCCNC(=O)/C=C/c1ccc(OCc2c(F)cccc2Cl)cc1,70.2% (active)
11,COc1ccc(OC)c(NC(=O)c2cc(-c3cc(F)ccc3OCC3CCCO3)n[nH]2)c1 (stereo not given),25.5% (inactive)
12,CCN1CCN(CCNC(=O)c2ccc(/C=C3/Sc4ccccc4N(Cc4cccc(C)c4)C3=O)cc2)CC1,103% (active)
13,O=C(O)CSc1c2c(nc3cc(C(=O)Nc4cccc(C(F)(F)F)c4)ccc13)CCCC2,13.5% (inactive)
14,CC(C)CCNC(=O)c1[nH]c(C(F)(F)F)nc1-c1ccccc1,11.4% (inactive)
15,CCOc1ccc2[nH]c(=O)c(CN(CCCO)S(=O)(=O)c3ccc(F)cc3)cc2c1,12.7% (inactive)
16,COc1ccc(S(=O)(=O)N2C[C@H]3CON(C)[C@H]3C[C@H]2c2cccc(Br)c2)cc1,6.82% (inactive)
17,Cc1ccc(C(=O)N/C(=C/c2ccc(-c3cccc([N+](=O)[O-])c3)o2)C(=O)NCCCN(C)C)cc1,103% (active)
18,COc1cc(/C=C/C2=CC(C)(C)NC(=S)N2)cc(OC)c1OC,4.8% (inactive)
19,Cc1ccc(C(NC(=O)C2CCN(CCOc3ccc(Cl)cc3Cl)CC2)c2ccccn2)cc1 (stereo not given),106% (active)
20,COc1cccc(CNC(=O)Cc2csc(Nc3nc(=S)[nH]c4ccccc34)n2)c1,29.3% (inactive)
21,CCc1nc2ccc(C(=O)NC3CCN(Cc4ccccc4)CC3)cn2c1N(CC)CCOC,4.85% (inactive)

# From PubChem BioAssay AID588405 (Sanford-Burnham Center for Chemical Genomics, 2011)
